Source: PubChem BioAssay AID1159580 (chemical genetic matrix, 2015)
Where “and” joins values, the source holds several entries; their conditions need not be identical. Equal values may be shown once. In all, about 5,500 compounds went through this assay and about 2,000 (36%) were called active. Not shown: some 18% with an inconclusive outcome. Rule as the data show it: active = normalized growth mostly below about 0.91 (no sharp cut-off); inconclusive = no clear call, values can overlap the other calls; inactive = mostly above about 0.92. The list shows a part of the results.

Assay: chemical genetic growth profiling, strain panel (AID 1159580);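 also: tested at 20 µM; growth read once vehicle control cultures reached saturation at 30 °C; 1 = growth at the plate median or of vehicle wells; lower values mean less growth of the strain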
Conditions: S. cerevisiae deletion strains, growth OD

Measured: normalized growth

NNCCc1ccccc1
inactive: locus YAL013W, strain DEP1, stronger effect = lower value 1 | locus YAL021C, strain ccr4, stronger effect = lower value 1.01 | locus YAL026C, strain drs2, stronger effect = lower value 1.02 | locus YAL030W, strain snc1, stronger effect = lower value 1.01 | locus YAL040C, strain CLN3, stronger effect = lower value 1.04 | locus YBL061C, strain skt5, stronger effect = lower value 1.01 | locus YBR009C, strain hhf1, stronger effect = lower value 1.01 | locus YBR021W, strain FUR4, stronger effect = lower value 0.997 | locus YBR023C, strain chs3, stronger effect = lower value 1.01 | locus YBR171W, strain sec66, stronger effect = lower value 1.02 | locus YBR229C, strain ROT2, stronger effect = lower value 0.954 | locus YBR231C, strain swc5, stronger effect = lower value 1.01 | locus YBR279W, strain paf1, stronger effect = lower value 1.01 | locus YCL011C, strain gbp2, stronger effect = lower value 1.01 | locus YCL016C, strain dcc1, stronger effect = lower value 1.01 | locus YCL029C, strain bik1, stronger effect = lower value 0.968 | locus YCL061C, strain MRC1 (second series), stronger effect = lower value 1.01 | locus YCL061C, strain MRC1, stronger effect = lower value 1.01 | locus YCL069W, strain vba3, stronger effect = lower value 1 | locus YCR088W, strain abp1, stronger effect = lower value 1.01 | locus YDL005C, strain med2, stronger effect = lower value 1.01 | locus YDL035C, strain GPR1, stronger effect = lower value 0.973 | locus YDL040C, strain nat1, stronger effect = lower value 1 | locus YDL074C, strain BRE1, stronger effect = lower value 0.946 | locus YDL101C, strain DUN1, stronger effect = lower value 0.975 | locus YDL134C, strain PPH21, stronger effect = lower value 0.994 | locus YDL185W, strain tfp1, stronger effect = lower value 0.98 | locus YDL192W, strain arf1, stronger effect = lower value 0.986 | locus YDR001C, strain nth1, stronger effect = lower value 1 | locus YDR069C, strain doa4, stronger effect = lower value 1 | locus YDR101C, strain arx1, stronger effect = lower value 0.985 | locus YDR137W, strain rgp1, stronger effect = lower value 1.02 | locus YDR150W, strain NUM1, stronger effect = lower value 0.996 | locus YDR159W, strain sac3, stronger effect = lower value 1.01 | locus YDR162C, strain NBP2, stronger effect = lower value 0.991 | locus YDR195W, strain ref2 0.997 | locus YDR297W, strain sur2, stronger effect = lower value 1 | locus YDR318W, strain mcm21, stronger effect = lower value 0.991 | locus YDR334W, strain swr1, stronger effect = lower value 0.999 | locus YDR335W, strain msn5, stronger effect = lower value 1.01 | locus YDR363W, strain ESC2, stronger effect = lower value 1.06 | locus YDR388W, stronger effect = lower value 0.991 | locus YDR392W, strain spt3, stronger effect = lower value 0.93 | locus YDR502C, strain sam2, stronger effect = lower value 0.994 | locus YEL003W, strain gim4, stronger effect = lower value 0.997 | locus YEL037C, strain rad23, stronger effect = lower value 1.01 | locus YEL061C, strain CIN8 (second series), stronger effect = lower value 1.01 | locus YEL061C, strain CIN8, stronger effect = lower value 0.98 | locus YER002W, strain NOP16, stronger effect = lower value 0.998 | locus YER015W, strain faa2, stronger effect = lower value 0.994 | locus YER016W, strain bim1, stronger effect = lower value 1.01 | locus YER110C, stronger effect = lower value 0.952 | locus YER111C, strain swi4, stronger effect = lower value 1.01 | locus YER155C, strain BEM2 (second series), stronger effect = lower value 1 | locus YER155C, strain BEM2, stronger effect = lower value 1 | locus YER167W, strain BCK2, stronger effect = lower value 0.99 | locus YFR010W, strain ubp6, stronger effect = lower value 0.989 | locus YGL078C, strain dbp3, stronger effect = lower value 0.995 | locus YGL086W, strain mad1, stronger effect = lower value 0.976 | locus YGL167C, strain pmr1, stronger effect = lower value 1.01 | locus YGL173C, strain kem1, stronger effect = lower value 1.01 | locus YGL227W, strain vid30, stronger effect = lower value 1.02 | locus YGL240W, strain doc1, stronger effect = lower value 1 | locus YGL248W, strain PDE1, stronger effect = lower value 0.979 | locus YGL253W, strain hxk2, stronger effect = lower value 1.01 | locus YGR078C, strain PAC10, stronger effect = lower value 1.01 | locus YGR135W, strain pre9, stronger effect = lower value 0.982 | locus YGR229C, strain SMI1, stronger effect = lower value 0.985 | locus YGR252W, strain gcn5, stronger effect = lower value 0.898 | locus YHR013C, strain ard1, stronger effect = lower value 1.02 | locus YHR027C, strain rpn1, stronger effect = lower value 1 | locus YHR030C, strain SLT2, stronger effect = lower value 0.996 and 0.983 | locus YHR079C, strain IRE1 (second series), stronger effect = lower value 0.991 | locus YHR079C, strain IRE1, stronger effect = lower value 0.965 | locus YHR094C, strain hxt1, stronger effect = lower value 0.99 | locus YHR129C, strain ARP1, stronger effect = lower value 0.981 | locus YHR142W, strain chs7, stronger effect = lower value 1.02 | locus YHR200W, strain rpn10, stronger effect = lower value 0.989 | locus YIL066C, strain RNR3, stronger effect = lower value 0.978 | locus YIL073C, strain SPO22, stronger effect = lower value 0.992 | locus YIL125W, strain kgd1, stronger effect = lower value 0.996 | locus YIR030C, strain dcg1, stronger effect = lower value 0.981 | locus YJL092W, strain hpr5, stronger effect = lower value 1 | locus YJL095W, strain BCK1 (second series), stronger effect = lower value 1.01 | locus YJL095W, strain BCK1, stronger effect = lower value 0.987 and 0.984 | locus YJL115W, strain asf1, stronger effect = lower value 1.01 | locus YJL129C, strain trk1, stronger effect = lower value 1.01 | locus YJL134W, strain LCB3, stronger effect = lower value 0.993 | locus YJL154C, strain vps35, stronger effect = lower value 1.01 | locus YJL164C, strain tpk1, stronger effect = lower value 1 | locus YJL166W, strain qcr8, stronger effect = lower value 1.01 | locus YJL168C, strain set2, stronger effect = lower value 0.985 | locus YJL187C, strain SWE1 (second series), stronger effect = lower value 0.976 | locus YJL187C, strain SWE1, stronger effect = lower value 1.01 | locus YJR043C, strain POL32, stronger effect = lower value 0.988
